# Source: PubChem BioAssay (Johns Hopkins Ion Channel Center)
# KCNQ2 inh = blocks the rat KCNQ2 potassium channel; O88943; CHO-K1 KCNQ2, FluxOR thallium flux, 20 min; active compounds read low; hit rate 1.1% among 310,000; B-score at 10 µM;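 active = fluorescence ratio B-score at most minus 3 library SDs, with starting brightness B-score within 2 library SDs, cut at about -5.5 in these data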
# Target sequence (O88943 whole entry, looked up): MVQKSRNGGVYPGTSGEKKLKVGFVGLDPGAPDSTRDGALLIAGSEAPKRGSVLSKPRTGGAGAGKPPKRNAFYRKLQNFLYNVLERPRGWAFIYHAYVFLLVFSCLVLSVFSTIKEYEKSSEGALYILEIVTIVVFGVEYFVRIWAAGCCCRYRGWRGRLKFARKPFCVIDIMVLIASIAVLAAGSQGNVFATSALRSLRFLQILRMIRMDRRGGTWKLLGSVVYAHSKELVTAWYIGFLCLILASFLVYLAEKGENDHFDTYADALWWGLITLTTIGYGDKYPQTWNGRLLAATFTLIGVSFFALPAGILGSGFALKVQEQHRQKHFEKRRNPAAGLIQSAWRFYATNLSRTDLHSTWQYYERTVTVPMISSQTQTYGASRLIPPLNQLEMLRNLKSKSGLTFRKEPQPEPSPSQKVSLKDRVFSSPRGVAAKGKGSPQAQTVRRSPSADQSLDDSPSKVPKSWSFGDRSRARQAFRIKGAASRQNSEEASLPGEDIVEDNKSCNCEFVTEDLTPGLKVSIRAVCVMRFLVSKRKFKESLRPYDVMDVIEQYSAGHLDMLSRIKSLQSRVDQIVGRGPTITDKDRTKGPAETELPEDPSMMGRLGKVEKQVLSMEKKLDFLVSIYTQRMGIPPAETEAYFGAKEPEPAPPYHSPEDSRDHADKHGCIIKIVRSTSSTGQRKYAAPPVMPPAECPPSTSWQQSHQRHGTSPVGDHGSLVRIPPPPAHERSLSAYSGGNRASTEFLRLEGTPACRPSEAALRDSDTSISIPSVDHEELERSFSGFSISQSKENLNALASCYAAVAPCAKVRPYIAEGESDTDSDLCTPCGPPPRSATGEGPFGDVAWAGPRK
# KCNQ2 pot = KCNQ2 (rat) channel potentiation. CHO-K1 KCNQ2, FluxOR thallium flux fluorescence; active compounds read high. B-score at 10 µM. hit rate 0.54% among 310,000. AID 2239;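 active = fluorescence ratio B-score at least 3 SD of library B-scores, with initial fluorescence B-score within 3 of them, cut at about 5.3 in these data; same plate scores as AID 2156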;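 also: B-score of peak minus minimum over baseline fluorescence ratio after K+ and Tl+ stimulus; positive B-score means potentiation of KCNQ2 with more thallium influx and brighter signal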
# The depositor's hits bear a star; i = inactive; nt = no result given. A selection: hits, their analogues and other compounds. The true share with any hit is near 1.6%.
SMILES,KCNQ2 inh,KCNQ2 pot
CCCOc1ccc(C(=O)NC2CCSc3ccccc32)cc1 (centres undefined),i,nt
Cc1cc(C)c2[nH]c(O)c(N=NC3=NC(=O)CS3)c2c1,i,0.94
O=C(Nc1ccccc1O)C(c1ccccc1)c1ccccc1,-6.45*,-6.45
O=C(Nc1ccc(Br)cc1)/C(=C/c1cccc([N+](=O)[O-])c1)NC(=O)C1CCCCC1,-7.65*,-7.65
CN(C)S(=O)(=O)c1cccc(NC(=O)CC23CC4CC(CC(C4)C2)C3)c1,i,4.93
COc1cc(CN2CCC(Oc3cc(C(=O)NC4CC4)ccc3OC)CC2)cc(OC)c1,i,2.35
CCOC(=O)c1ccc2c(c1)n(CC)c(/C=C/N(C)c1ccccc1)[n+]2CC,i,nt
Cc1cc(OCCn2cncn2)ccc1[N+](=O)[O-],i,nt
O=C(c1cccc(S(=O)(=O)N2CCc3ccccc32)c1)N1CCCC(C(F)(F)F)C1 (centres undefined),i,0.83
N#Cc1c(C(F)(F)F)cc(Cc2ccccc2)nc1SCC(=O)NCC(=O)O,i,nt
CCN(C(=O)COC(=O)CNC(=O)c1ccc(C)s1)c1ccccc1,i,nt
CCCC[C@@H](CNC)NC[C@H](Cc1ccc(O)cc1)NCCc1ccc(OCC)cc1,i,nt
COc1ccc(/C=N/NC(=O)CNC(=O)c2ccncc2)cc1OC,i,0.49
COc1cccc(C(=O)NCC2(c3ccccc3)CCCC2)c1OC,-5.9*,-5.9
C=CCNC(=S)NNC(=O)c1ccc(C)c(Cl)c1,i,nt
O=C(N1CCN(c2ccccc2)CC1)C12CC3CC(CC(C3)C1)C2,i,nt
Cc1cccc(C(=O)NC(=S)N2CCc3ccccc3C2)c1,i,8.37*
COc1ccc(CNC(=O)C2=CCN(S(=O)(=O)c3ccc(C)cc3)CC2)cc1,i,nt
CCc1nc(SCC(=O)N2CCN(c3ccccc3)CC2)c2oc3ccccc3c2n1,i,nt
Cc1ccsc1CNS(=O)(=O)c1ccc(F)cc1,i,nt
CN(NS(=O)(=O)c1ccc(F)cc1)c1ncc(C(F)(F)F)cc1Cl,i,0.59
O=C(NCc1ccccc1)C(c1cccs1)N(Cc1cccs1)C(=O)c1cnccn1 (centres undefined),-5.99*,-5.99
c1ccc(-c2nc3ccccc3[nH]2)nc1,i,nt
Cc1oc(-c2cccc(Cl)c2)nc1CN1CCC(C(=O)NC2CC2)CC1,i,1.17
COC(=O)c1cccnc1NC(=S)NC1CCCCC1,i,7.69*
SMILES,KCNQ2 inh,KCNQ2 pot
CN(CC(=O)Nc1cccc(F)c1)C(=O)c1cc(S(=O)(=O)N(C)C)ccc1N1CCCC1,i,0.44
Cn1c(O)c(N=Nc2nc(-c3ccccc3)cs2)c2ccccc21,i,21.9*
Cc1ccc2oc(C(=O)N3CCN(c4cccc(C)n4)CC3)c(C)c2c1,-8.08*,-8.08
CN(CC(=O)Nc1ccccc1-c1ccccc1)Cc1ccccc1Cl,-6.28*,-6.28
Cc1c(NC(=O)Nc2cccc(C#N)c2)c(=O)n(-c2ccccc2)n1C,i,nt
Cc1cc(C)n(CC(O)COc2ccccc2C(=O)Nc2ccccc2)n1 (centres undefined),-6.64*,-6.64
COc1ccc(C(=O)COc2ccc(C)cc2NC(C)=O)cc1,i,1.38
COc1cccc(/C=N/N2CCN(c3ccccc3OC)CC2)c1,-5.55*,-5.55
C/C(CC(=O)Nc1cc(C)ccn1)=N\NC(=O)C(=O)Nc1cccc(C)c1,i,5.36*
Cc1ccc(N2C(=O)N(CC(=O)NC(N)=O)C(=O)C2C)cc1 (centres undefined),i,1.66
CCn1c(=NC(=O)CSC(C)=O)sc2cc(F)ccc21,i,1.5
CCOc1ccccc1NC(=O)c1cccc2c1C(=O)N(C1CCCCC1)C2,-6.33*,-6.33
Cc1cc(-c2ccc(S(=O)(=O)N(C)c3ccc(C)c(C)c3)s2)on1,-6.71*,-6.71
COc1cc(/C=C/C(=O)OCC(=O)N2CCCc3ccccc32)ccc1OC(F)F,i,nt
Cn1cccc1Cc1nnc(SCC(=O)NCc2ccccc2Cl)n1-c1ccc(F)cc1,-7.22*,-7.22
Cc1ccc(NC(=S)NNc2ncc(C(F)(F)F)cc2Cl)cc1,i,1.86
CC(C)c1ccc2[nH]c3c(c2c1)[C@@H]1CCN2C(=O)CCC[C@H](C3)[C@H]12,i,0.62
CCOc1ccc(N(CC(=O)NC2CCCCC2)C(=O)CCC(=O)Nc2nccs2)cc1,i,0.17
C/C(=N\OCc1ccccc1)c1c(O)cc(C(C)C)n(-c2ccccc2)c1=O,i,nt
CCOc1c(C)cnc2c1c(=O)n(Cc1ccccc1Cl)c(=O)n2C,i,nt
C=C(C)c1cccc(C(C)(C)NC(=O)Nc2nncs2)c1,i,nt
